Experimental findings from PubChem BioAssay (NCATS) are described below.

The nature of test [1]: qHTS drug screen for cell cycle checkpoint inhibitors in PARPi-resistant BRCA-mutant ovarian cancer cell lines. (AID 1963452). The note with it: PEO1/OlaR viability, CellTiter-Glo luminescence, 96 h, stronger effect = lower value. In outline: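 PEO1, PEO4 and PEO1/OlaR ovarian cancer cells, 600 per well, exposed 96 h at 37C to a dilution series. Viability read by CellTiter-Glo luminescence, normalized to DMSO and empty wells; activity summarized as Z-AUC.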

Test [2] can be described thus: qHTS Counterscreen for compound interference against the NCATS DSHEA and TCM libraries (AID 1919978; active means well fitted curve in the direction sought with a large enough effect; an effect the other way counts as inactive or inconclusive; further: % of control where 0% means no effect). The note with it: firefly luciferase detection reagent interference, luminescence. In outline: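 D-luciferin (1 uM final) or 100 mM potassium phosphate buffer alone was preincubated 15 min at RT with compounds (19.5 nM to 39.8 uM final). Luciferin detection reagent was then added and luminescence read after 30 min at RT.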
(qHTS replaces the single test concentration by a dilution series.)

Test [3] can be described thus: Dual reporter qHTS for agonist of Pregnane X Receptor (hPXR) against the NCATS DSHEA and TCM libraries: Fluorescence readout (AID 1920058; active means well fitted curve in the direction sought with a large enough effect; an effect the other way counts as inactive or inconclusive; further: 0% is about no effect). The note with it: PXR dual reporter cells; series mostly up to 40 µM. Put shortly: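 Cells were plated at 2000 per well and allowed to attach for 5 h. Test substances were pinned in and incubated roughly 24 h. CellTiter-Fluor was then added and fluorescence measured after 1 h.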

Test [4] has as its target Nuclear receptor subfamily 1 group I member 2 (Homo sapiens) (UniProt O75469). Put plainly: Dual reporter qHTS for agonist of Pregnane X Receptor (hPXR) against the NCATS DSHEA and TCM libraries: Luminescence readout (AID 1920059; active means well fitted curve in the direction sought with a large enough effect; an effect the other way counts as inactive or inconclusive; further: 0% is about no effect). As to conditions: hPXR dual reporter cells, luciferase luminescence agonist; series mostly up to 40 µM. Put shortly: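 Luminescent PXR reporter read (ONE-Glo) after a CellTiter-Fluor viability read, following 24 h, 37C treatment of HepG2 cells stably carrying hPXR-Luc.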

For test [5] the target is unchanged. Put plainly: Dual reporter qHTS for antagonist of Pregnane X Receptor (hPXR) against the NCATS DSHEA and TCM libraries: Luminescence Readout (AID 1920060; active means well fitted curve in the direction sought with a large enough effect; an effect the other way counts as inactive or inconclusive; further: 0% is about no effect). As to conditions: hPXR dual reporter cells, luciferase luminescence, antagonist mode; series mostly up to 40 µM. Put shortly: (§1)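 hPXR-Luc HepG2 cells exposed 24 h at 37 C to compounds with 2 uM rifampicin in antagonist mode; luciferase luminescence measured by ONE-Glo, with CellTiter-Fluor viability read beforehand.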

Test [6] is described as follows: Dual reporter qHTS for antagonist of Pregnane X Receptor (hPXR) against the NCATS DSHEA and TCM libraries: Fluorescence Readout (AID 1920061; active means well fitted curve in the direction sought with a large enough effect; an effect the other way counts as inactive or inconclusive; further: 0% is about no effect). As to conditions: PXR dual reporter cells, antagonist mode; series mostly up to 40 µM. Put shortly: as §1
Test [7] in a line: qHTS for identification of novel therapeutic agents for treatment of microphthalmiaassociated transcription factor (MiT) renal cell carcinoma (RCC) (AID 1963991). As to conditions: CellTiter-Glo, 48 h, stronger effect = lower value. Put shortly: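 Three TFE3-fusion RCC lines (UOK109, UOK124, UOK145), 500 cells/well in complete medium, were treated with MIPE 4.0 compounds for 48 hours at 37 C. Viability was by CellTiter-Glo luminescence, normalized to DMSO (100%) and empty wells (0%); curves fitted over 11 concentrations.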

The mark [8] stands for this setting: measured here: PEO1 parental Z-AUC.

Records with an inconclusive call do not appear. Active and inactive are the calls of the source. Unless noted, the call rests on the fitted dose curve.

Nuclear receptor subfamily 1 group I member 2 (Homo sapiens), sequence (O75469 whole entry, looked up): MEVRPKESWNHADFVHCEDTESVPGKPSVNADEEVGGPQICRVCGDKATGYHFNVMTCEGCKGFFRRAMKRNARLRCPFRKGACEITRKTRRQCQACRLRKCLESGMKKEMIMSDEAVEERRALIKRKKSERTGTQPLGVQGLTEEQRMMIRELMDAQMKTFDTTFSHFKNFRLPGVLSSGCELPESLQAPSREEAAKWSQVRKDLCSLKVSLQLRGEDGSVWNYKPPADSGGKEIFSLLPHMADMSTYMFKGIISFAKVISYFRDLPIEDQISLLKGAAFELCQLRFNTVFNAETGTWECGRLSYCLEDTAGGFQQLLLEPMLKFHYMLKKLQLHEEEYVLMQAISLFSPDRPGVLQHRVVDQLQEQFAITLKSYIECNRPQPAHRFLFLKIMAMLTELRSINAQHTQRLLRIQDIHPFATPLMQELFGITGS

For `Cc1cccc(Nc2nc(-c3ccncc3)cs2)c1`, the Z-AUC was 0.772 (inactive) in test [1], 0.626 in test [1] (setting [8]) and 0.437 in test [1] (measured here: PEO4 Z-AUC).
For the molecule `COCCOC(=O)C1=C(C)NC2=C(C(=O)CC(c3ccccc3OC)C2)C1c1cccc(O)c1` (stereo unspecified), the Z-AUC in test [1] is -0.198 (inactive); in test [1] (setting [8]), 0.425; in test [1] (measured here: PEO4 Z-AUC), 0.517.
As for `Cc1ccc(F)c(NC(=O)Nc2ccc(-c3cccc4[nH]nc(N)c34)cc2)c1`, the Z-AUC in test [1] was 1.25 (inactive); in test [1] (setting [8]), 1.09; in test [1] (measured here: PEO4 Z-AUC), 1.16.
In the case of `O=c1c(-c2ccc(O)cc2)coc2cc(O[C@@H]3O[C@H](CO)[C@H](O)[C@H](O)[C@H]3O)ccc12`, in test [2], the max response was 1.56% (inactive). For the same molecule, the call in test [3], in test [5] and in test [6] was inactive. Besides, the Potency entry in test [4] is “inactive”. In addition, the z-score in test [7] (TFE3-RCC UOK109 viability, measured here: UOK109 Z-AUC) was determined as 0.945; in test [7] (TFE3-RCC viability, measured here: UOK124 Z-AUC), 2.11; in test [7] (TFE3-RCC viability, measured here: UOK145 Z-AUC), 1.28.
Consider `CCCCCNC(=O)N1CCC(CN(Cc2ccc(Cl)cc2)Cc2ccc([N+](=O)[O-])s2)C1` (stereo unspecified), for which the Z-AUC in test [1] was -0.865 (inactive); in test [1] (setting [8]), 0.128; in test [1] (measured here: PEO4 Z-AUC) it was -0.734.
Take `COc1ccc2c(Oc3ccc(NC(=O)c4c(C)n(CC(C)(C)O)n(-c5ccccc5)c4=O)cc3F)ccnc2c1`: the Z-AUC in test [1] is -0.152 (inactive); in test [1] (setting [8]) it was 0.199; in test [1] (measured here: PEO4 Z-AUC) it was 0.0396.
As to `CC[C@@]1(O)C[C@H](O[C@H]2C[C@H](N(C)C)[C@H](O[C@H]3C[C@H](O)[C@H](O[C@H]4CCC(=O)[C@H](C)O4)[C@H](C)O3)[C@H](C)O2)c2c(cc3c(c2O)C(=O)c2c(O)cccc2C3=O)[C@@H]1C(=O)OC`, the figures for the Z-AUC in test [1], in test [1] (setting [8]) and in test [1] (measured here: PEO4 Z-AUC) were -0.814 (inactive), -0.555 and -0.946, respectively.
On the same counts, the results for `O=C1C(Cl)=C(NCCN2CCOCC2)C(=O)c2ncccc21` are -1.13 (inactive), -1.16 and -1.1.
Consider `CC(C)(C(=O)NCC(F)(F)C(F)(F)F)C(=O)N[C@@H]1C(=O)Nc2ccccc2-c2ccccc21`, for which the Z-AUC in test [1] was 0.455 (inactive); in test [1] (setting [8]), 0.706; in test [1] (measured here: PEO4 Z-AUC), 0.383.
With `CS(=O)c1ccc(-c2nc(-c3ccc(F)cc3)c(-c3ccncc3)[nH]2)cc1` (stereo unspecified), the values for the Z-AUC in test [1], in test [1] (setting [8]) and in test [1] (measured here: PEO4 Z-AUC) were 0.509 (inactive), 0.495 and 0.786, respectively.
Turning to `Oc1ccc(C2CCN(c3ccnc4ccccc34)CC2)cc1O`, the Z-AUC in test [1] was 0.817 (inactive); in test [1] (setting [8]), -0.32; in test [1] (measured here: PEO4 Z-AUC) it was 0.401.
In the case of `CC(C)=CC[C@@H](O)C1=CC(=O)c2c(O)ccc(O)c2C1=O`, the Z-AUC in test [1] is -0.228 (inactive); in test [1] (setting [8]), -0.402; in test [1] (measured here: PEO4 Z-AUC), -0.229.
As for `COc1ccc(-c2coc3cc(O)cc(O)c3c2=O)cc1`, the figures for the Z-AUC in test [1], in test [1] (setting [8]) and in test [1] (measured here: PEO4 Z-AUC) were 1.34 (inactive), 0.911 and 1.85, respectively.
Turning to `Cc1ccc(Nc2cc(-c3cccc(N4C(=O)c5ccccc5C4=O)c3)ncn2)cc1NS(C)(=O)=O`, the results for the Z-AUC in test [1], in test [1] (setting [8]) and in test [1] (measured here: PEO4 Z-AUC) were -0.648 (inactive), -0.644 and -0.365, respectively.
For the molecule `Clc1ccc(C(c2ccc(Cl)cc2)n2cc[n+](CC(OCc3ccc(Cl)cc3Cl)c3ccc(Cl)cc3Cl)c2)cc1` (stereo unspecified), the Z-AUC is 0.167 (inactive) in test [1], -0.468 in test [1] (setting [8]) and -0.455 in test [1] (measured here: PEO4 Z-AUC).
Take `N#CC1(c2ccc(NC(=O)c3cccnc3NCc3ccncc3)cc2)CCCC1`: the Z-AUC in test [1] was 1.21 (inactive); in test [1] (setting [8]), 1.37; in test [1] (measured here: PEO4 Z-AUC), 1.27.
In the case of `CC(=O)Nc1ccc([C@H](C)C(=O)Nc2ncc(C(C)C)s2)cc1`, the Z-AUC in test [1] was -0.905 (inactive); in test [1] (setting [8]), -1.74; in test [1] (measured here: PEO4 Z-AUC), -1.22.
On the same counts, the results for `COc1cc(Nc2ncc(F)c(Nc3ccc4c(n3)NC(=O)C(C)(C)O4)n2)cc(OC)c1OC` are 0.179 (inactive), 0.902 and 1.16.
On to `COc1cc2c(cc1OC)CN(CCc1ccc(NC(=O)c3cc(OC)c(OC)cc3NC(=O)c3cnc4ccccc4c3)cc1)CC2`, for which the Z-AUC in test [1] is 0.969 (inactive); in test [1] (setting [8]), 1.41; in test [1] (measured here: PEO4 Z-AUC), 1.02.
As for `N[C@H](CSC(c1ccccc1)(c1ccccc1)c1ccccc1)C(=O)O`, the Z-AUC in test [1] is 0.731 (inactive); in test [1] (setting [8]), 0.902; in test [1] (measured here: PEO4 Z-AUC) it was 0.85.
Take `O=C(CCN1CCN(C(=O)OCc2cc(Cl)cc(Cl)c2)CC1)c1ccc2[nH]c(=O)oc2c1`: the Z-AUC is 0.428 (inactive) in test [1], 0.576 in test [1] (setting [8]) and 0.591 in test [1] (measured here: PEO4 Z-AUC).
On to `CC(=O)Oc1cc2c(s1)CCN(C(C(=O)C1CC1)c1ccccc1F)C2` (stereo unspecified), for which the values for the Z-AUC in test [1], in test [1] (setting [8]) and in test [1] (measured here: PEO4 Z-AUC) were 0.888 (inactive), 0.469 and 0.814, respectively.
Regarding `N#Cc1ccc(NC(=O)Nc2ccccc2Br)c2n[nH]nc12`, the Z-AUC in test [1] was 1.45 (inactive); in test [1] (setting [8]), 0.952; in test [1] (measured here: PEO4 Z-AUC), 1.04.
`CC#CCn1c(N2CCC[C@@H](N)C2)nc2c1c(=O)n(Cc1nc(C)c3ccccc3n1)c(=O)n2C`: the Z-AUC was -0.285 (inactive) in test [1], 0.131 in test [1] (setting [8]) and -0.262 in test [1] (measured here: PEO4 Z-AUC).
The like results for `COc1ccc2c(Oc3ccc(NC(=O)c4c(C)n(CC(C)(C)O)n(-c5ccccc5)c4=O)nc3)ccnc2c1` were, in that order, 0.509 (inactive), 0.436 and -0.433.
As for `CO[C@@H](C(=O)N1Cc2[nH]nc(NC(=O)c3ccc(N4CCN(C)CC4)cc3)c2C1)c1ccccc1`, the Z-AUC in test [1] is -0.0482 (inactive); in test [1] (setting [8]), 0.272; in test [1] (measured here: PEO4 Z-AUC), -0.117.
As to `O=c1cc(-c2ccccc2)oc2cc(O)c(O)c(O)c12`, the Z-AUC in test [1] was 0.741 (inactive); in test [1] (setting [8]), 0.629; in test [1] (measured here: PEO4 Z-AUC), 0.577.
`CCCCCCCCCCCC1=C(O)C(=O)C=C(O)C1=O`: the Z-AUC in test [1] is 1.62 (inactive); in test [1] (setting [8]), 1.09; in test [1] (measured here: PEO4 Z-AUC), 1.19.
`Clc1ccc(CCC(Cn2ccnc2)Sc2c(Cl)cccc2Cl)cc1` (stereo unspecified): the Z-AUC in test [1] is 1.27 (inactive); in test [1] (setting [8]) it was 0.807; in test [1] (measured here: PEO4 Z-AUC) it was 0.874.
As for `CC(C)(C)Cn1c(N)nc2ccc(-c3[nH]c(C(C)(C)C)nc3-c3ccc(F)cc3)nc21`, the Z-AUC in test [1] is -0.716 (inactive); in test [1] (setting [8]), -1.14; in test [1] (measured here: PEO4 Z-AUC) it was -1.15.
For `NC(CO)(CO)CCc1ccc(Sc2cccc(OCc3ccccc3)c2)cc1Cl`, the Z-AUC in test [1] is 0.362 (inactive); in test [1] (setting [8]), -0.197; in test [1] (measured here: PEO4 Z-AUC) it was -0.274.
With `NS(=O)(=O)c1ccc(NC2=CC(=O)c3ccccc3C2=O)cc1`, the Z-AUC is -0.549 (inactive) in test [1], -0.888 in test [1] (setting [8]) and -0.629 in test [1] (measured here: PEO4 Z-AUC).
